# Experimental data published in ChEMBL document CHEMBL3988442, “University of Dundee, Small-Polar-MMV Screening Library” (2021).
# For some assays here: Results with a measured potency or affinity are listed apart.
# What was measured:
# Design in all cases: scale not given: direction of the effect not stated beside the values
# [1] = target: Protein translocase subunit SecA (Escherichia coli (strain K12)) (UniProt P10408); experiment: Assay to Identify E. coli SecA ATPase Inhibitors; type: functional; details: 30 µM
# Sequence of Protein translocase subunit SecA (Escherichia coli (strain K12)) (P10408 whole entry): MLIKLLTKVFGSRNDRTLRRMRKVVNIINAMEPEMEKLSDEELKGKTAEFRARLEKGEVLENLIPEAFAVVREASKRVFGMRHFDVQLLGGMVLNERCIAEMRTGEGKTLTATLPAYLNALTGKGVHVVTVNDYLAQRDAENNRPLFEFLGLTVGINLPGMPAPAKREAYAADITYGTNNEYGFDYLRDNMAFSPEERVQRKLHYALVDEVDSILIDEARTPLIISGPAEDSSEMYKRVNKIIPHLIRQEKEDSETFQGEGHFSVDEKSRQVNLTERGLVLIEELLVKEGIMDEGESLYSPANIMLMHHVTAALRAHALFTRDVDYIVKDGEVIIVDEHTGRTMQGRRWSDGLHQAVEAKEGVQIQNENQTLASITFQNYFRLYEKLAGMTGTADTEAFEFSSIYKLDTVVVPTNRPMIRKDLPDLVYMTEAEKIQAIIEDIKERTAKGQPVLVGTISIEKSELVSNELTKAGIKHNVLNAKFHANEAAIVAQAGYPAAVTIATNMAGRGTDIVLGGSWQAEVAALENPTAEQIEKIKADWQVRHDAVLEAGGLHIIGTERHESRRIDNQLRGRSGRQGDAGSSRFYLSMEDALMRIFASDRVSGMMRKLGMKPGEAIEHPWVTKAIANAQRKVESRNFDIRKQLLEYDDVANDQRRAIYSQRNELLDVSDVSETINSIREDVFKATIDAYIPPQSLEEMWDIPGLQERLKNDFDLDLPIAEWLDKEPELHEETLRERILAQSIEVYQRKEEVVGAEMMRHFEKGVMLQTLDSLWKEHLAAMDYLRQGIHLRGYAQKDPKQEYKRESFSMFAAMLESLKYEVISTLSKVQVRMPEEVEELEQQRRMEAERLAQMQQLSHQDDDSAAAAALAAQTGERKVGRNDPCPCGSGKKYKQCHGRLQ
# [2] = target: T1, Ubiquitin-activating enzyme e1, putative (Leishmania donovani (strain BPK282A1)) (UniProt E9BSI1); experiment: Leishmania donovani Ubiquitin Activating Enzyme (LdE1); type: functional; details: 30 µM
# T1 sequence (whole entry): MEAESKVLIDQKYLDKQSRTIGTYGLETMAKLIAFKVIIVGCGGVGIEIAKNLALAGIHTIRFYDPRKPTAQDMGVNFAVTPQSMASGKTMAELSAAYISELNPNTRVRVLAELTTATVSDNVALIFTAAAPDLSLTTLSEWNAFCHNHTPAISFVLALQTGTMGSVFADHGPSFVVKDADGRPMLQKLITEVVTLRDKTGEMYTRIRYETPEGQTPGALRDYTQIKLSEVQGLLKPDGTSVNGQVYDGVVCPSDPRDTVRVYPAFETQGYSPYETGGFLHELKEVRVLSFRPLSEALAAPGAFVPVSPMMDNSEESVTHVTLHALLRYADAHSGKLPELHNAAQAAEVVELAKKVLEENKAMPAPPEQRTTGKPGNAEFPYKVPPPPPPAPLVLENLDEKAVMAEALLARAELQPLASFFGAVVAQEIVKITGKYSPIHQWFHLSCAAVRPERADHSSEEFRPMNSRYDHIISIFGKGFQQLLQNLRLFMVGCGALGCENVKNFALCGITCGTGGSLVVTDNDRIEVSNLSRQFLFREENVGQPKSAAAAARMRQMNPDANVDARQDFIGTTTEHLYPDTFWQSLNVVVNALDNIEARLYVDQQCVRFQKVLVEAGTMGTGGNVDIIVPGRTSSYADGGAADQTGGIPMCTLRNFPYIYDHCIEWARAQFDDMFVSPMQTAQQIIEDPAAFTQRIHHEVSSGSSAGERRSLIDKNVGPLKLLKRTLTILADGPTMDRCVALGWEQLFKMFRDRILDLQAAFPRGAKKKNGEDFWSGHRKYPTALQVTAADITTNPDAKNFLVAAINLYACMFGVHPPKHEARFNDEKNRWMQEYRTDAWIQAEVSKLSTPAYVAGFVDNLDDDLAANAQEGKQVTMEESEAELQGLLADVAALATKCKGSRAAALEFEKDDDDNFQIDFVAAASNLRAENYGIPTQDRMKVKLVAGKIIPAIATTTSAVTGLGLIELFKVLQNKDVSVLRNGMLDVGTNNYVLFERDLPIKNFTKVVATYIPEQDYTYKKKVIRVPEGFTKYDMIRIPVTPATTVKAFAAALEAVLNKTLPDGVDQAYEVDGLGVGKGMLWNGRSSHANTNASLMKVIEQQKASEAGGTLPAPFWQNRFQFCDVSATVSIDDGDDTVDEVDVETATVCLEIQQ
# [3] = target: Sialic acid-binding Ig-like lectin 9 (Homo sapiens) (UniProt Q9Y336); experiment: Hs-Siglec9 ALPHAscreen SOP 20170721; details: 10 µM
# Sequence of Sialic acid-binding Ig-like lectin 9 (Homo sapiens) (Q9Y336 whole entry): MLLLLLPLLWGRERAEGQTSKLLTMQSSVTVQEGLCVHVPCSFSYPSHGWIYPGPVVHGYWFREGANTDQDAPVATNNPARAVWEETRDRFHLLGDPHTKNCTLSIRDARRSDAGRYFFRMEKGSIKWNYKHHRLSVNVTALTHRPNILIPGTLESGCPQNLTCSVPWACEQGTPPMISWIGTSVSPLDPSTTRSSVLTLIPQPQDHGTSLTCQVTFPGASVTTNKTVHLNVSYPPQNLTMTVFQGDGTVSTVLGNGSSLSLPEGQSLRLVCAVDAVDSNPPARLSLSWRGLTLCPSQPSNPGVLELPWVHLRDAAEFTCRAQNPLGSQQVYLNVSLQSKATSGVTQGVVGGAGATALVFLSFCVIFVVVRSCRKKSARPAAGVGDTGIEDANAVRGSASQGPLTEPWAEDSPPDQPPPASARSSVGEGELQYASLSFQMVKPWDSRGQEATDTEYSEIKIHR
# Trypanosoma cruzi = experiment: Trypanosoma cruzi phosphomannomutase and mannose-1-phosphate guanylyltransferase assay; type: functional; details: 10 µM
# [4] = target: T2, Arginase-2, mitochondrial (Homo sapiens) (UniProt P78540); experiment: in vitro enzyme assay to detect the production of urea directly proportional to the activity of Arginase II; type: functional; details: 33.3 µM; also: in the data most compounds retested in dose-response had high values
# T2 sequence (whole entry): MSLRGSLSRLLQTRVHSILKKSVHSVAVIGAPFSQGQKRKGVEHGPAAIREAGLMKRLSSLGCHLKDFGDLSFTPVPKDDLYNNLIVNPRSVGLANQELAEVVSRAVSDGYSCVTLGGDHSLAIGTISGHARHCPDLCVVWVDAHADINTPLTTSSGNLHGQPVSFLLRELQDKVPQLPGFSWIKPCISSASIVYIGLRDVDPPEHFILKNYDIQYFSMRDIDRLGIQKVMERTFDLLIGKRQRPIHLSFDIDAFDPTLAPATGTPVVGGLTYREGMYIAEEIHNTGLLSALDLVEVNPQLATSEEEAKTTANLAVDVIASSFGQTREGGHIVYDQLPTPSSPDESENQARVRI
# [5] = target: T3, Proteasome subunit beta (Trypanosoma cruzi) (UniProt O96673); experiment: Trypanosoma cruzi proteasome chymotrypsin-like activity (TcProtChymo) assay.; also: in the data most compounds retested in dose-response had high values; type: functional; details: 9.37 µM
# T3 sequence (whole entry): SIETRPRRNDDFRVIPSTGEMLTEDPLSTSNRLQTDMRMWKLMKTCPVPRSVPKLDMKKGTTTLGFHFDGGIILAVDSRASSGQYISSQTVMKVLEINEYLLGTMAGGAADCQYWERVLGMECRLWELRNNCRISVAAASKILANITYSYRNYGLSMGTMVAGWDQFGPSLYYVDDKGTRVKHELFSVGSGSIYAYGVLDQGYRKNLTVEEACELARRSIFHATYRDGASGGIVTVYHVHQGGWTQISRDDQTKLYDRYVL
# Homo sapiens = species: Homo sapiens; experiment: To identify inhibition of the IFN signalling (Jak-Stat) pathway via expression of an eGFP reporter gene under the control of an IFN-stimulated response element (ISRE) containing MxA promoter.; type: functional; details: 30 µM
# [6] = target: T4, Tyrosyl-tRNA synthetase, putative (Trypanosoma cruzi (strain CL Brener)) (UniProt Q4DSP6); experiment: Trypanosoma cruzi tyrosyl tRNA synthetase (TcYRS) _High Tyrosine SOP; type: functional; details: 30 µM; also: in the data most compounds retested in dose-response had high values
# T4 sequence (whole entry): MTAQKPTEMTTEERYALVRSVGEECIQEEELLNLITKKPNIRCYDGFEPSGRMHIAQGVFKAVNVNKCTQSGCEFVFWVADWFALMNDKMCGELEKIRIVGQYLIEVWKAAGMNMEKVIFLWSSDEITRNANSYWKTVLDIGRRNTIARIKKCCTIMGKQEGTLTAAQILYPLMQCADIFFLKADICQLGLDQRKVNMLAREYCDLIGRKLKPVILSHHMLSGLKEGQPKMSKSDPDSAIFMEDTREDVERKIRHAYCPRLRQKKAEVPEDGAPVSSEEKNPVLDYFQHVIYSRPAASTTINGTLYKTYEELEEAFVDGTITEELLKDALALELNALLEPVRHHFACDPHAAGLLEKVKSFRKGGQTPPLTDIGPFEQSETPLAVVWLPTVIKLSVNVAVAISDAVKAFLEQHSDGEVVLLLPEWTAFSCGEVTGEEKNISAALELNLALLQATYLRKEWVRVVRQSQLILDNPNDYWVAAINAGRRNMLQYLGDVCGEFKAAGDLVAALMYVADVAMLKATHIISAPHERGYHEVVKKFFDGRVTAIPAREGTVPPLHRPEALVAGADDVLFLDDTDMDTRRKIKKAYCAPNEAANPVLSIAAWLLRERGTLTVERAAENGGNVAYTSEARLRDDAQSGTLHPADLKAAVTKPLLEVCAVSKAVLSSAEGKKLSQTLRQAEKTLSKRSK
# [7] = target: T4, Tyrosyl-tRNA synthetase, putative (Trypanosoma cruzi (strain CL Brener)); experiment: Trypanosoma cruzi tyrosyl tRNA synthetase (TcYRS) SOP; type: functional; details: 30 µM
# [8] = target: Chromo domain-containing protein 1 (Saccharomyces cerevisiae (strain ATCC 204508 / S288c) (Baker's yeast)) (UniProt P32657); experiment: ScCHD-1 Enzyme Inhibition Assay; type: functional; details: 30 µM; also: in the data most compounds retested in dose-response had high values
# Sequence of Chromo domain-containing protein 1 (Saccharomyces cerevisiae (strain ATCC 204508 / S288c) (Baker's yeast)) (P32657 whole entry, the tested form may be a part): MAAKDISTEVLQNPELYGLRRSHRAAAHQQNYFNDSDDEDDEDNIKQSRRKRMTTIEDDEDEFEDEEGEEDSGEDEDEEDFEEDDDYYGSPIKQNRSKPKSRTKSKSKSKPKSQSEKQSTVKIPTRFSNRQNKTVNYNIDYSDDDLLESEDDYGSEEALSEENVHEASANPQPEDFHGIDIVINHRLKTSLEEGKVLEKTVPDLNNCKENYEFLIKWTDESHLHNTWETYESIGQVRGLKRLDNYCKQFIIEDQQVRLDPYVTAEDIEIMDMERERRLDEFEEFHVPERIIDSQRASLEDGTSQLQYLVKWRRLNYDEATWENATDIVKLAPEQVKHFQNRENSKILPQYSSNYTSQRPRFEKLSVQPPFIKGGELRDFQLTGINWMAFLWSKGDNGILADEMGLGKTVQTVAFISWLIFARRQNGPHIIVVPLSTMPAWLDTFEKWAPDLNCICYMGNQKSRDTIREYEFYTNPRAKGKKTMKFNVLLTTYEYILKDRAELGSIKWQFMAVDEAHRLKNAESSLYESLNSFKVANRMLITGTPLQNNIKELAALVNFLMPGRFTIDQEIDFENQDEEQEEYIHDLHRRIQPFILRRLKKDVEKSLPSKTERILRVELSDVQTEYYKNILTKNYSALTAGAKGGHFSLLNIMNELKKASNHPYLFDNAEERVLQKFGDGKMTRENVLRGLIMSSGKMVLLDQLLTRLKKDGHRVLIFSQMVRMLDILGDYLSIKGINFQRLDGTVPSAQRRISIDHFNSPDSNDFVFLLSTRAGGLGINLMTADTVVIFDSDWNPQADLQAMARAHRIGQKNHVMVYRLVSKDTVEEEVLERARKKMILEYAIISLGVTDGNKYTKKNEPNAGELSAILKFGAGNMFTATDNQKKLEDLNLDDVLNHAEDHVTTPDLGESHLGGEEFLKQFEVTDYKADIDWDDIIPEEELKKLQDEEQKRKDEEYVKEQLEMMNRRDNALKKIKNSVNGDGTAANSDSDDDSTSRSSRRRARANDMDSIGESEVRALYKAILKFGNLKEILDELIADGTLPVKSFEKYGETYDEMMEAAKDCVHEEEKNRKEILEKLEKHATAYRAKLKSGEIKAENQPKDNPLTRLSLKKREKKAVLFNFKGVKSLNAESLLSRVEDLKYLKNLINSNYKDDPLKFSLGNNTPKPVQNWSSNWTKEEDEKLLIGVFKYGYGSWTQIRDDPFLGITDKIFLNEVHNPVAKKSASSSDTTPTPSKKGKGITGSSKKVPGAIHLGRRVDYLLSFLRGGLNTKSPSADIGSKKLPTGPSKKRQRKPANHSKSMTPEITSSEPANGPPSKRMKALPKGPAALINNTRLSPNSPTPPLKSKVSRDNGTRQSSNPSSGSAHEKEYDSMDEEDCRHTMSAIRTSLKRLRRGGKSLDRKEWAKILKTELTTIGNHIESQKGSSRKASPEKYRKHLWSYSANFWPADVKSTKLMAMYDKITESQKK
SMILES,Percent Effect [1],Percent Effect [2],Percent Effect [3],Percent Effect (Trypanosoma cruzi),Percent Effect [4],Percent Effect [5],Percent Effect (Homo sapiens),Percent Effect [6],Percent Effect [7],Percent Effect [8]
CCc1nc(C2CCCN2C(=O)c2ncoc2CC)no1 (stereo not drawn),-4.57%,7.69%,5.36%,10.6%,-4.92%,-5.38%,-5.4%,2.39%,8.43%,0.961%
Cc1cc(C(=O)NCc2ccc(N3CCCC(C(N)=O)C3)cc2)[nH]n1 (stereo not drawn),-7.13%,10.7%,-2.98%,-3.21%,-0.887%,16.2%,14.9%,0.526%,5.13%,-7.84%
O=C1CC(c2ccsc2)c2sc(C(=O)O)c(-c3ccccc3)c2N1 (stereo not drawn),-4.21%,8.11%,8.19%,5.92%,21.3%,21.9%,11.7%,4.79%,12.2%,33.2%
Cc1[nH]/c(=N\C(=O)c2csc(NC3CC3)n2)sc1C,-5.11%,8.11%,-0.99%,-1.84%,-1.75%,,10.7%,11.2%,14.6%,14.5%
O=C(NCc1ccccc1-n1cccn1)N1CCN2CCCCC2C1 (stereo not drawn),-4.48%,0%,9.91%,0.803%,2.22%,1.78%,-2.71%,2.63%,10.3%,-8%
Cc1n[nH]c(=O)c2c(NC(=O)CN3CCCC(C(F)(F)F)C3)oc(C)c12 (stereo not drawn),2.19%,23.1%,-19.8%,1.41%,0%,17.7%,-1.71%,3.35%,22.9%,-4.61%
Cc1ccc(C#N)cc1NC(=O)NC1CCCN(c2ncccn2)C1 (stereo not drawn),-5.74%,15.6%,3.91%,-2.98%,1.02%,-1.4%,20.9%,3.92%,18.8%,-8.47%
OCC1CCCCN1c1ccc(-c2nc(-c3ccccc3F)no2)cn1 (stereo not drawn),-2.19%,-5.41%,7.51%,5.14%,16.4%,,1.31%,-0.532%,4.88%,86.3%
CCc1ccc(O)c(C(=O)NC2CCN(S(=O)(=O)CC)CC2)c1,-6.37%,17.9%,-17.5%,5.35%,-4.92%,10.2%,20.5%,1.44%,22.9%,-10.9%
CN(Cc1cccc(F)c1)C(=O)CN1CCOC(Cn2cccn2)C1 (stereo not drawn),0.367%,0%,7.99%,0.933%,0.615%,3.86%,8.18%,3.92%,9.41%,-0.994%
